Molecules are shown by their SMILES. Potency and affinity values are given separately.

For this experiment, the system named is Candida albicans. The settings on record: Concentration 32 ug.mL-1; ASSAY_TEST Inhibition of Fungal Growth; detection method Absorption (OD530).
The term Inhibition denotes the relative decrease from the control value, in per cent. Take `COc1ccc(C)cc1NC(=O)Cn1nc2c3cc(-c4ccc(C)c(C)c4)nn3ccn2c1=O`: the Inhibition came to 0.52%.

For `Cc1c(Cl)cccc1NC(=O)Cn1nc2c(SCc3ccccc3)nccn2c1=O`, the Inhibition was determined as 2.12%.

For `Cc1ccc(Sc2ccc3nn(CC(=O)Nc4cccc(Cl)c4)c(=O)n3n2)cc1`, the Inhibition was found to be 23.7%.

`CC(C)c1nnc2c(=O)n(CC(=O)Nc3cccc(C#N)c3)c3ccccc3n12`: the Inhibition turned out to be 2.88%.

As to `COc1cccc(Sc2nc3ccccc3n3c(=O)n(CC(=O)Nc4ccc(Cl)cc4)nc23)c1`, the Inhibition amounted to 36.59%.

With `CCOc1ccc(NC(=O)Cn2nc3c(Sc4cccc(F)c4)nccn3c2=O)cc1`, the Inhibition was found to be 0.06%.

As to `Cc1cccc(NC(=O)Cn2nc3ccc(SC(C)(C)C)nn3c2=O)c1`, the Inhibition was 1.46%.

Consider `Cc1ccccc1NC(=O)Cn1nc2ccc(SC3CCCCC3)nn2c1=O`, for which the Inhibition is given as -1.85%.

For the molecule `CCc1cccc(NC(=O)Cn2nc3nc(N4CCCCCC4)ccn3c2=O)c1`, the Inhibition worked out at 0.8%.

As for `Cc1cccc(C)c1NC(=O)Cn1c(=O)c2nnc(C(C)C)n2c2ccccc21`, the Inhibition is recorded as 4.52%.

For `CCc1nnc2c(S(=O)(=O)N(Cc3cccc(C)c3)c3ccc(Cl)cc3)cccn12`, the Inhibition worked out at 0.59%.

`Cc1cc(C)c(NC(=O)Cn2nc3ccc(-c4ccc(C)c(C)c4)nn3c2=O)c(C)c1`: the Inhibition worked out at 0.76%.

Consider `CC(C)c1nnc2c(SCC(=O)Nc3ccccc3Br)nc3ccccc3n12`, for which the Inhibition came out at 4.2%.

Regarding `O=C(Cn1nc2c(Oc3ccccc3)nccn2c1=O)Nc1ccccc1Cl`, the Inhibition is listed as -0.88%.

In the case of `CC(C)Cn1c(=O)c2sccc2n2c(=O)n(CC(=O)N3CCC(Cc4ccccc4)CC3)nc12`, the Inhibition is recorded as 0.45%.

For `COc1ccc(NC(=O)c2ccc3nn(CC(=O)Nc4ccc(C)c(F)c4)c(=O)n3c2)cc1`, the Inhibition was 10.47%.

Regarding `Cc1cccc(Oc2nccn3c(=O)n(CC(=O)N4CCN(c5ccccc5F)CC4)nc23)c1C`, the Inhibition is recorded as 1.02%.

On to `O=S(=O)(c1ccc2nncn2c1)N(Cc1cc(F)cc(F)c1)c1ccc2c(c1)OCO2`, for which the Inhibition came to 2.54%.

Turning to `COc1cccc(-n2ccn3c(SCC(=O)N4CCN(c5ccc(F)cc5)CC4)nnc3c2=O)c1`, the Inhibition stood at 0.06%.

Take `COc1ccc(-c2cc3c4nn(CC(=O)Nc5ccc(C)c(C)c5)c(=O)n4ccn3n2)cc1`: the Inhibition was -0.09%.

On to `CCOc1ccc(NC(=O)Cn2nc3c(SCc4ccc(Cl)cc4)nccn3c2=O)cc1`, for which the Inhibition was found to be 17.72%.

As to `COc1ccc(C(=O)CSc2nnc3c(=O)n(-c4ccc(Br)cc4)ccn23)cc1`, the Inhibition was found to be 4.09%.

Consider `Cc1cc2nn(CC(=O)Nc3ccc(F)cc3C)c(=O)n2c(Nc2ccc(F)cc2)n1`, for which the Inhibition was 9.27%.

Take `Cc1nnc2ccc(S(=O)(=O)N(Cc3cccc(F)c3)c3ccc(F)c(F)c3)cn12`: the Inhibition was 1.97%.

Take `COC(=O)c1ccccc1NC(=O)Cn1nc2c(Oc3ccc(C)cc3)nccn2c1=O`: the Inhibition is given as -2.14%.

`COC(=O)c1cccc(NC(=O)Cn2nc3ccc(-c4ccc(C)c(C)c4)nn3c2=O)c1`: the Inhibition was found to be 2%.

For `COc1ccccc1Cn1c(=O)c2sccc2n2c(=O)n(Cc3ccccc3)nc12`, the Inhibition is on record as -0.06%.

For the molecule `COc1cccc(-n2ccn3c(SCC#N)nnc3c2=O)c1`, the Inhibition worked out at 3.51%.

As for `Cc1nnc2c(SCC(=O)Nc3ccc(F)cc3F)nc3ccccc3n12`, the Inhibition was 0.69%.

In the case of `COc1ccc(NC(=O)Cn2nc3c(Oc4ccccc4)nccn3c2=O)cc1OC`, the Inhibition came out at 1.92%.

With `CCOc1ccc(-n2ccn3c(SCC(=O)Nc4ccc(C)c(C)c4)nnc3c2=O)cc1`, the Inhibition came out at 2.77%.

For the molecule `COc1ccc(-c2cc3c4nnc(SCC(=O)Nc5ccc(C#N)cc5)n4ccn3n2)cc1`, the Inhibition was determined as 1.48%.

For the molecule `Cc1cc(F)ccc1NC(=O)Cn1nc2c(SCc3ccc(Cl)cc3)nccn2c1=O`, the Inhibition was 13.65%.

Consider `Cc1ccc(-c2cc3c4nn(CC(=O)N5CCN(c6ccc(F)cc6)CC5)c(=O)n4ccn3n2)cc1C`, for which the Inhibition turned out to be 1.65%.

`COc1ccc(-c2cc3c4nnc(CCC(=O)NCc5ccc(OC)c(OC)c5)n4ccn3n2)cc1`: the Inhibition came out at 2.24%.

As for `CC(C)(C)NC(=O)Cn1nc2n(Cc3ccco3)c(=O)c3sccc3n2c1=O`, the Inhibition is 1.61%.

For `Cc1ccc(C)c(Cn2nc3ccc(-c4ccc(C)c(C)c4)nn3c2=O)c1`, the Inhibition amounted to 1.53%.

As to `O=c1n(Cc2cc(F)cc(F)c2)nc2ccc(-c3ccccc3)nn12`, the Inhibition worked out at 0.55%.

As to `Cc1nnc2ccc(S(=O)(=O)N(Cc3ccccc3)c3ccc(Cl)cc3)cn12`, the Inhibition was -0.42%.

These data come from ChEMBL document CHEMBL4513146, “CO-ADD screening of Karazin Kharkiv National University (Ukraine) compounds”.
